From PubChem BioAssay (Tox21) come the findings set out here.

Assay [1] in a line: Caspase-3/7 induction in CHO-K1 cells by small molecules, qHTS cell viability counter screen (AID 1346979). Also: nearly all actives have a fitted effect of over 35% in size. Also: potency is read from the fitted curve at half-maximal effect. The procedure, abridged: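 Following a 5hr settling period, CHO-K1 cells at 1,500 per well received DMSO-dissolved compounds. Cell viability was quantified 16hr later by CellTiter-Fluor fluorescence, measured after 1hr with reagent at 37C.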
In general terms: qHTS replaces the single test concentration by a dilution series.

Assay [2] is described as follows: Caspase-3/7 induction in CHO-K1 cells by small molecules, qHTS assay (AID 1346980). Also: nearly all actives have a fitted effect of over 15% in size. Also: potency is read from the fitted curve at half-maximal effect. Put shortly:
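Wild-type cells were seeded at 1,500 per well and settled 5 hr at 37 C, 5% CO2, then exposed to DMSO-dissolved compounds for 17 hr. Caspase-Glo 3/7 reagent was added, and luminescence was read after 30min at room temperature.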

A short description of assay [3]: Caspase-3/7 induction in HepG2 cells by small molecules, qHTS cell viability counter screen (AID 1346981). Also: nearly all actives have a fitted effect of over 30% in size. Also: potency is read from the fitted curve at half-maximal effect. Put shortly: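 Steps: seed 2,000 HepG2 cells per well; incubate 5 hr at 37 C; pin-add compounds in DMSO; incubate 16 hr; add CellTiter-Fluor; after 1 hr at 37 C and 5% CO2, read fluorescence.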
Assay [4] deals with Nuclear receptor subfamily 1 group I member 2 (Homo sapiens) (UniProt O75469). Put plainly: Human pregnane X receptor (PXR) small molecule agonists, qHTS assay (AID 1346982). Also: nearly all actives have a fitted effect of over 35% in size. Also: potency is read from the fitted curve at half-maximal effect. The procedure, abridged: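 Agonist mode qHTS: PXR-Luc HepG2 cells plated 5 hr before DMSO-dissolved compounds were pinned in, cultured 24 hr at 37 C, 5% CO2; ONE-Glo luminescence readout.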
In assay [5] the target is Nuclear receptor subfamily 1 group I member 2 (Rattus norvegicus) (UniProt Q9R1A7). Kind of assay: Rat pregnane X receptor (rPXR) activation by small molecules, qHTS assay (AID 1346983). Also: nearly all actives have a fitted effect of over 20% in size. The following applies: rPXR luciferase reporter cells, One-Glo luminescence, 24 h; max activation: stronger effect = higher value. The procedure, abridged:
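Cell-based rPXR luciferase reporter assay, 2,000 cells per well, rested 5hr at 37 C before compound addition in DMSO, then 24 hr at 37 C. One-Glo reagent was added and luminescence read after 30 min at room temperature.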

Assay [6] concerns the target Nuclear receptor subfamily 1 group I member 2 (Homo sapiens) (UniProt O75469). Kind of assay: CYP3A4 induction through human pregnane X receptor (PXR) by small molecules, qHTS assay (AID 1346984). Also: nearly all actives have a fitted effect of over 40% in size. Put shortly: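 Steps: seed DPX-2 cells, 5 hr at 37C; pin-transfer compounds; 24 hr at 37C; add Luciferin-IPA (3uM final), 3 hr at 37C; add One-Glo, 30 min RT; read luminescence.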

Assay [7] has the same target. Kind of assay: Human pregnane X receptor (PXR) activation by small molecules, qHTS assay (AID 1346985). Also: nearly all actives have a fitted effect of over 40% in size. The procedure, abridged: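 DPX-2 cells (HepG2 co-transfected with a PXR response element and a CYP3A4-promoter luciferase construct) were seeded at 2,000 per well, rested 5 hr at 37C, then exposed to DMSO-dissolved compounds for 24 hr. Activation was read as luciferase luminescence.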

In assay [8] the target is Cytochrome P450 2D6 (Homo sapiens) (UniProt P10635). Kind of assay: Cytochrome P450 Family 2 Subfamily D Member 6 (CYP2D6) small molecule antagonists: luciferase reporter qHTS assay (AID 1671196). Also: nearly all actives have a fitted effect of over 50% in size. Also: potency is read from the fitted curve at half-maximal effect. The procedure, abridged:
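P450-Glo format: CYP2D6 converts a proluciferin substrate to luciferin in an NADPH-driven reaction lasting 1 h at room temperature. Light output, proportional to CYP2D6 activity, reflects interference by test chemicals.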
A general note: A reporter such as luciferase makes a cellular process visible.

Assay [9] concerns the target Cytochrome P450 2C19 (Homo sapiens) (UniProt P33261). Put plainly: Cytochrome P450 Family 2 Subfamily C Member 19 (CYP2C19) small molecule antagonists: luciferase reporter qHTS assay (AID 1671197). Also: nearly all actives have a fitted effect of over 65% in size. Also: potency is read from the fitted curve at half-maximal effect. Put shortly: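 Relative luminescence units recorded 20 min after the detection reagent stopped a 1 h, 37C CYP2C19 reaction on proluciferin substrate, which was started by NADPH regeneration following 10 min room-temperature compound preincubation; ketoconazole positive control.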

For assay [10], the target named is Cytochrome P450 2C9 (Homo sapiens) (UniProt P11712). Put plainly: Cytochrome P450 Family 2 Subfamily C Member 9 (CYP2C9) small molecule antagonists: luciferase reporter qHTS assay (AID 1671198). Also: nearly all actives have a fitted effect of over 50% in size. Also: potency is read from the fitted curve at half-maximal effect. Put shortly: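 CYP2C9 activity was measured with a P450-Glo proluciferin substrate. Enzyme–substrate mix was held with compound for 10 min at room temperature, then NADPH regeneration solution was added for 1 h at 37C. Luciferin product was read as luminescence.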

Assay [11] addresses Cytochrome P450 1A2 (Homo sapiens) (UniProt P05177). Kind of assay: Cytochrome P450 Family 1 Subfamily A Member 2 (CYP1A2) small molecule antagonists: luciferase reporter qHTS assay (AID 1671199). Also: nearly all actives have a fitted effect of over 50% in size. Also: potency is read from the fitted curve at half-maximal effect. Put shortly: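 Inhibition of CYP1A2 conversion of proluciferin to luciferin, detected by luminescence. Reaction run 1 h at room temperature with NADPH regeneration after brief compound preincubation.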

Assay [12] has as its target Voltage-gated inwardly rectifying potassium channel KCNH2 (Homo sapiens) (UniProt Q12809). Put plainly: Human Ether-a-go-go-Related Gene (hERG) channel small molecule antagonists: fluorescence cell-based qHTS assay (AID 1671200). Also: nearly all actives have a fitted effect of over 50% in size. Also: potency is read from the fitted curve at half-maximal effect. Put shortly: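 In this thallium-flux screen, overnight-cultured U2OS cells bearing the channel are dye-loaded in darkness for an hour, rested 10 min at room temperature, and then monitored kinetically at 480/540 nm for two minutes post-stimulus.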
In general terms: hERG is a cardiac potassium channel; its block is linked to QT prolongation.

In assay [13] the target is Cytochrome P450 3A4 (Homo sapiens) (UniProt P08684). Put plainly: Cytochrome P450 Family 3 Subfamily A Member 4 (CYP3A4) small molecule antagonists: luciferase reporter qHTS assay (AID 1671201). The procedure, abridged:
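CYP3A4 activity was followed with a P450-Glo proluciferin substrate. Test compounds in DMSO were preincubated 10 min; NADPH regeneration then ran 1 h, and light output was read 20 min after detection reagent.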

Each structure is given as a SMILES string. A number with no mark means an inactive call. Records with an inconclusive call do not appear. The source made the active and inactive calls. Calls follow the shape of the dose curve; as a rule, active = well fitted curve in the direction sought with a large enough effect in the repeat runs; inconclusive = weak or mixed curves; inactive = no such curve, though single readings can be large; an effect the other way counts as inactive or inconclusive.
% is scaled to controls: 0 for no effect and ±100 for the full control effect.

Chain of Cytochrome P450 1A2 (Homo sapiens) (P05177 whole entry, looked up): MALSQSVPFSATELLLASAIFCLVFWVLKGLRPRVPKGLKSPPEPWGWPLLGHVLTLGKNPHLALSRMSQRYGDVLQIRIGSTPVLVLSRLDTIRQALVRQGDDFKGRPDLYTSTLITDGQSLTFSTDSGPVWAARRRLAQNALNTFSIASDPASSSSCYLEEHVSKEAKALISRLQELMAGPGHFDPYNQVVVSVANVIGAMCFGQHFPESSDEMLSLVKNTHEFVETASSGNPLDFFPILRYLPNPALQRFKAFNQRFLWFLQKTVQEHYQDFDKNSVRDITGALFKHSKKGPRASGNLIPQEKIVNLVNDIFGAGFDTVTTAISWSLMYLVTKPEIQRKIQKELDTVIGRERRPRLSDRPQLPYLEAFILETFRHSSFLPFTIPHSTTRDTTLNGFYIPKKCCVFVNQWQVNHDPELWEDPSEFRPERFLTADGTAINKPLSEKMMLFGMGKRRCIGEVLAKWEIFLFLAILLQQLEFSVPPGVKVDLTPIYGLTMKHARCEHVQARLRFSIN
Chain of Nuclear receptor subfamily 1 group I member 2 (Homo sapiens) (O75469 whole entry, looked up): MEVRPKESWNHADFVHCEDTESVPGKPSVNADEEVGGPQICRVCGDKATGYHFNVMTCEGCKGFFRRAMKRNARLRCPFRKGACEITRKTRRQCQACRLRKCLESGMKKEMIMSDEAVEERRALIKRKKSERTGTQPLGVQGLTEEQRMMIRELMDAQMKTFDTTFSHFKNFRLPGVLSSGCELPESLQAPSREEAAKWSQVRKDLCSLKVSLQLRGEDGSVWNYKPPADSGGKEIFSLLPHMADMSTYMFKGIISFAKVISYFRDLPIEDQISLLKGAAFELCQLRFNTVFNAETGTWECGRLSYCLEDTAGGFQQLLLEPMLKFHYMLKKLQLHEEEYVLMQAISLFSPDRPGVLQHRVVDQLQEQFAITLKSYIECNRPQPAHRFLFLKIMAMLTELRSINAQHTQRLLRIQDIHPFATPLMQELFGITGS
Chain of Cytochrome P450 2C19 (Homo sapiens) (P33261 whole entry, looked up): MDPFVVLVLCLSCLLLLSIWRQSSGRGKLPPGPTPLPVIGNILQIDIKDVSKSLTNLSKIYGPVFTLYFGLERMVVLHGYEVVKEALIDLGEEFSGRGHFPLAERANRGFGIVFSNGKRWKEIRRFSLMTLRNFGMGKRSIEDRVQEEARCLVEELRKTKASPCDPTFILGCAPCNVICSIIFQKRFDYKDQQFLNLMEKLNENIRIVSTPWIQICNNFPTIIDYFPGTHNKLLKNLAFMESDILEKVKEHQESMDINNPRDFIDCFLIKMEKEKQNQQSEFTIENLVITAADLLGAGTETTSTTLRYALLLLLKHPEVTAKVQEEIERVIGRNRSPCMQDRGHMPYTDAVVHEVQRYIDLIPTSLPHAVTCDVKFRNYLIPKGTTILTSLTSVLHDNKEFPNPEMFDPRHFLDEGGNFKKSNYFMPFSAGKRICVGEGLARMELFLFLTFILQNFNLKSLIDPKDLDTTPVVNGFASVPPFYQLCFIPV
Chain of Cytochrome P450 2C9 (Homo sapiens) (P11712 whole entry, looked up): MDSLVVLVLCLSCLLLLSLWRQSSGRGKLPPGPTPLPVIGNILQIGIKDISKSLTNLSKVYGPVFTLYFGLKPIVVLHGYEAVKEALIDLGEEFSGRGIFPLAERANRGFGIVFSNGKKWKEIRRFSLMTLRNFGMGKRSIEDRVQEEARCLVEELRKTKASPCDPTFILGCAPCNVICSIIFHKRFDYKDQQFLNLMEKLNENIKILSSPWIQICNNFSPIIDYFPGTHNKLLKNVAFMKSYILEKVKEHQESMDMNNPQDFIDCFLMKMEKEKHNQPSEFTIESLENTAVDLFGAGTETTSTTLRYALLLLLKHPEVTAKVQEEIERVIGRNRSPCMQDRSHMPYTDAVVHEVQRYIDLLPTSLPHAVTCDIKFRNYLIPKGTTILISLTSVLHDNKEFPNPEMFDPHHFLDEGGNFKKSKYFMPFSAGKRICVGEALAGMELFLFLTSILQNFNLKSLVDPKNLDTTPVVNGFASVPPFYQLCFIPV
Chain of Cytochrome P450 2D6 (Homo sapiens) (P10635 whole entry, looked up): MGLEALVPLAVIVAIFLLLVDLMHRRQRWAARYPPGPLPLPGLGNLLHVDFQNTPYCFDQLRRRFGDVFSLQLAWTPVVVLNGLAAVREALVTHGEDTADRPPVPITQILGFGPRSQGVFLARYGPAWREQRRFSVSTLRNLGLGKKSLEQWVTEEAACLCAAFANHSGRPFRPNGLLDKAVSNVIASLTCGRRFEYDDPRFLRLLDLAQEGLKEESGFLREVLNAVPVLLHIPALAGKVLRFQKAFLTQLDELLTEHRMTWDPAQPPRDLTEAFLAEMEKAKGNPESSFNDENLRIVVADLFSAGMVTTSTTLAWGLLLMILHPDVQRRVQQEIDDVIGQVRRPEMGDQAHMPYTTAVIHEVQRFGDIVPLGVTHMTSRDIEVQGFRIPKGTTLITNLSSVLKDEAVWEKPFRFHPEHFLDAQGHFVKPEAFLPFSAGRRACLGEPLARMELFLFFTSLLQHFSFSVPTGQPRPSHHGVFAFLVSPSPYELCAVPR
Chain of Voltage-gated inwardly rectifying potassium channel KCNH2 (Homo sapiens) (Q12809 whole entry, looked up): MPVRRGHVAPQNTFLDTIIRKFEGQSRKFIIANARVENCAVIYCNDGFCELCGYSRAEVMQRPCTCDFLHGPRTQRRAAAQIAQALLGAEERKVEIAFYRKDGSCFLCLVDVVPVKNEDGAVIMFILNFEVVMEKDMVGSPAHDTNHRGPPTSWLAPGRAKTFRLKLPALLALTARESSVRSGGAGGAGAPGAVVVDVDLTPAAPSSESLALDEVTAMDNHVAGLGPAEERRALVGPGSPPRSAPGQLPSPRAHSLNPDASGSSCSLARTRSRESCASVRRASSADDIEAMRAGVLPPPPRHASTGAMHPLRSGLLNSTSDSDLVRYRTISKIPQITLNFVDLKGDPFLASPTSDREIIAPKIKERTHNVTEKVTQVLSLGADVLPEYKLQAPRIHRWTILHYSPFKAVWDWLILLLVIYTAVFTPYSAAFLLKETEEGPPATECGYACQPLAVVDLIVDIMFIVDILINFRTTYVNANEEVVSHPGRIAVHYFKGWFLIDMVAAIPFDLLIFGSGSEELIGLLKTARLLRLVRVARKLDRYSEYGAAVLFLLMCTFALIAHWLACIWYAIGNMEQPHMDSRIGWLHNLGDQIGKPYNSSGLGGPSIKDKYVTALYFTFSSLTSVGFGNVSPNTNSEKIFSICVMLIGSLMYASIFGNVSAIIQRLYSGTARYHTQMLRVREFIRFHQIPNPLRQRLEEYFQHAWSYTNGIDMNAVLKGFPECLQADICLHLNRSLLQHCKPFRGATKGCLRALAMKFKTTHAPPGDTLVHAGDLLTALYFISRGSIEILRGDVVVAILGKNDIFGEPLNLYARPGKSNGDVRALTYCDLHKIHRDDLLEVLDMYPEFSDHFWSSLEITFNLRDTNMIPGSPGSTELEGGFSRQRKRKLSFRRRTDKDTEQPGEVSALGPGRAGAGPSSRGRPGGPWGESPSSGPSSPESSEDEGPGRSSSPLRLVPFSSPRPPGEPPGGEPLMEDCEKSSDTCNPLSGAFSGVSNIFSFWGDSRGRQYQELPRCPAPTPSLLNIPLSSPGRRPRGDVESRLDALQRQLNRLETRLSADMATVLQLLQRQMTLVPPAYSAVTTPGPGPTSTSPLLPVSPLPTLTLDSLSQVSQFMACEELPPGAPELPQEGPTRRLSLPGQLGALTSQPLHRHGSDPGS
Chain of Nuclear receptor subfamily 1 group I member 2 (Rattus norvegicus) (Q9R1A7 whole entry, looked up): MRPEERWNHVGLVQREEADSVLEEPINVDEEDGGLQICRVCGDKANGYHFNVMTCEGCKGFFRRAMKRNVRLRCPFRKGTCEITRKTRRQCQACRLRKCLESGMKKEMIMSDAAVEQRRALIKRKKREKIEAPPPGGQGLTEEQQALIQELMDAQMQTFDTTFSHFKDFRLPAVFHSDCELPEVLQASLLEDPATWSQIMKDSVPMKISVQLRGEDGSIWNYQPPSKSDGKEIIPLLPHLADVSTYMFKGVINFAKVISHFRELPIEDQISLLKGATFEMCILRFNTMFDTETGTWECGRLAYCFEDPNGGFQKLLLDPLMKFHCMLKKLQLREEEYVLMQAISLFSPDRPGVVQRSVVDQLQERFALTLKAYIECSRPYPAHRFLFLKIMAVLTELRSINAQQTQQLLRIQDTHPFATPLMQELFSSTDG
Chain of Cytochrome P450 3A4 (Homo sapiens) (P08684 whole entry, looked up): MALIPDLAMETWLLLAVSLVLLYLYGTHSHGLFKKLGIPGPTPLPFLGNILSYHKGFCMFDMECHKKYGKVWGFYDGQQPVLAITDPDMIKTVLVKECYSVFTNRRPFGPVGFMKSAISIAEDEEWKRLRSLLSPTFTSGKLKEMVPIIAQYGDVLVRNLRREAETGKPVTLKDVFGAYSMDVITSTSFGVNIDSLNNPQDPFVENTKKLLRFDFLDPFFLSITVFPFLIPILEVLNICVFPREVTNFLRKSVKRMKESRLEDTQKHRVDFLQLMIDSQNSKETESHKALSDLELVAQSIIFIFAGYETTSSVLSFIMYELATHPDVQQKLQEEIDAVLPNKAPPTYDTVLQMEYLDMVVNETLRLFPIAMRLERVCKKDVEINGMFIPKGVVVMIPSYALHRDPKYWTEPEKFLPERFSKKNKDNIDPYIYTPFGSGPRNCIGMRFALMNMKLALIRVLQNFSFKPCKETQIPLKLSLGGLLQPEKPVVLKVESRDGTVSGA

On to `CO[C@H]1C=CO[C@@]2(C)Oc3c(C)c(O)c4c(O)c(cc(O)c4c3C2=O)NC(=O)/C(C)=C\C=C/[C@H](C)[C@H](O)[C@@H](C)[C@@H](O)[C@@H](C)[C@H](OC(C)=O)[C@@H]1C`, for which the Potency is 19.5 µM (active) in [1]; 61.6 µM (active) in [3]; 7.75 µM (active) in [4]; 35.8 µM (active) in assay [8]; 20.2 µM (active) in assay [9]; 10.1 µM (active) in [10]. Also, the Potency entry in assay [2], in assay [6] and in assay [7] was “inactive” each time. In assay [5], the max activation is -1.49%.
Consider `CCCCCCCC/C=C\CCCCCCCC(=O)NCc1ccc(O)c(OC)c1`, for which the Potency entry in [1], in assay [2], in [3], in [4], in assay [6] and in assay [7] was “inactive” each time. In addition, the Potency entry in assay [12] is “inactive”. Moreover, the Potency in assay [9] and in assay [11] was 15.5 µM (active) throughout.
Regarding `O=C1C=CC(=O)N1c1ccccc1`, the Potency is 9.69 µM (active) in assay [1]; 61.1 µM (active) in [3]; 39.9 µM (active) in assay [8]; 20 µM (active) in assay [9]; 28.3 µM (active) in [10]; 20 µM (active) in assay [11]. The Potency in [12] is 49 µM (active). The Potency result in [2] and in assay [4] was “inactive” throughout.
With `O=C(O)Cc1ccc(OCCNC[C@H](O)c2ccccc2)cc1`, the Potency result in assay [1], in assay [2], in assay [3], in assay [4], in assay [8] and in assay [9] was “inactive” throughout. Further, the Potency result in [10], in assay [11] and in [12] was “inactive” each time.
In the case of `CC(C)N=C(N)/N=C(\N)Nc1ccc(Cl)cc1`, the values for the Potency in [1], in assay [8] and in [9] were 11.9 µM (active), 5.49 µM (active) and 15.5 µM (active), respectively. Also, the Potency entry in assay [2], in [3], in [4], in assay [6], in assay [7] and in [13] was “inactive” each time. For the same compound, the max activation in [5] was -16.8%.
Consider `CC(=O)O[C@@H]1C[C@@H]2CC[C@@]1(C)C2(C)C`, for which the Potency entry in assay [1], in [2], in [3], in assay [4], in assay [8] and in assay [9] was “inactive” in each case. The Potency result in assay [10], in assay [12] and in [13] was “inactive” throughout. Also, the Potency in [11] was 39.9 µM (active).
As to `CN1[C@@H]2CC[C@@H]1CC(OC(=O)C(CO)c1ccccc1)C2` (stereo partly specified), the Potency result in [1], in [2] and in [3] was “inactive” in each case.
Turning to `Clc1ccccc1CN1CCc2sccc2C1`, the Potency result in assay [1], in assay [2] and in assay [3] was “inactive” each time.
On to `CCCCOCC`, for which the Potency result in assay [1], in assay [2], in assay [3], in [4], in assay [8] and in [9] was “inactive” each time. Besides, the Potency entry in [10], in assay [11] and in [12] was “inactive” each time.
With `O=C1c2c(O)ccc(O)c2C(=O)c2c(NCCNCCO)ccc(NCCNCCO)c21`, the figures for the Potency in [1] and in assay [3] were 10.6 µM (active) and 11.9 µM (active), respectively. In assay [2], the Potency result was “inactive”.
For the compound `CCN(CC)CCNc1ccc(CO)c2sc3ccccc3c(=O)c12`, the Potency in assay [1] was 23.7 µM (active); in assay [3] it was 13.3 µM (active); in [8], 3.47 µM (active); in assay [11], 0.512 µM (active); in [12] it was 10.7 µM (active). For the same compound, the Potency entry in [2], in assay [4], in [9] and in [10] was “inactive” each time.
Regarding `C/C=C/C(=O)Oc1c(CCCCCC(C)C)cc([N+](=O)[O-])cc1[N+](=O)[O-]`, the Potency was 15.4 µM (active) in assay [1]; 48.6 µM (active) in assay [2]; 27.3 µM (active) in assay [3]; 21.7 µM (active) in assay [4]; 35.6 µM (active) in assay [9]; 2.52 µM (active) in [10]. The Potency in assay [11] was 25.2 µM (active); in assay [12] it was 21.9 µM (active). Moreover, the Potency entry in assay [8] is “inactive”.
`NCCCC(O)(P(=O)(O)O)P(=O)(O)O`: the Potency entry in assay [1], in [2] and in [3] was “inactive” throughout.
